Results published in PubChem BioAssay AID571 (The Scripps Research Institute Molecular Screening Center, 2007).
In all, about 65,000 compounds went through this assay and about 640 (0.98%) were called active. Shown is part of a subset that was picked to be rich in actives. Values without a mark were called inactive.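 Rule for the calls: active = inhibition above a set limit, the mean inhibition across every tested compound plus 3 SD (cut at about 29% in these data); inactive = the rest.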

molecular target: 5-hydroxytryptamine receptor 1E (Homo sapiens) (UniProt P28566); test: 5-HT1E receptor antagonists, primary screen, cell-based, HTS (AID 571); conditions: CHO 5-HT1E Ga15 NFAT-bla reporter, FRET, antagonist; at 6 µM; hits give high values;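 note: signal is the 460 over 535 nm emission ratio of beta-lactamase substrate; 0% = agonist plus DMSO wells and 100% = wells without agonist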
Sequence (P28566 whole entry, looked up): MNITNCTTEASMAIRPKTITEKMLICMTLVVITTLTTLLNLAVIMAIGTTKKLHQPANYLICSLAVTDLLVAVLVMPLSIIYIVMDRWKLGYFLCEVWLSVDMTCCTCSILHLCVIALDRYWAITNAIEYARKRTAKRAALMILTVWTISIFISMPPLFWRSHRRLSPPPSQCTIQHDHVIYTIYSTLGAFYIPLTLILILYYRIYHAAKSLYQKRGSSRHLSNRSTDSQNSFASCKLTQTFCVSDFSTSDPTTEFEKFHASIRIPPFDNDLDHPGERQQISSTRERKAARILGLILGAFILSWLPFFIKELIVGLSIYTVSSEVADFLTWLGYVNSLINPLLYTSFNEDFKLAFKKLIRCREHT

Row | Structure (SMILES) | inhibition
1 | Cc1nc2sc(C(c3ccco3)N3CCC4(CC3)OCCO4)c(O)n2n1 (stereo not drawn) | -11.1%
2 | COCCN1Cc2cccc(C(=O)Nc3ccccc3OC)c2C1=O | 8.66%
3 | Cc1cc(=O)oc(C)c1C(=O)NC1CC(C)(C)NC(C)(C)C1 | -4.29%
4 | COc1ccccc1-c1nc(C(F)(F)F)c(OC)o1 | -6.75%
5 | CC12C(=O)N(n3cnnc3)C(=O)C1C1C=CC2C1 (stereo not drawn) | 8.42%
6 | O=c1c2ccccc2nc(CSc2nnnn2-c2ccccc2)n1-c1ccccc1 | -9.14%
7 | O=C(CN1C(=O)COc2ccccc21)Nc1ccc(F)cc1 | 6.81%
8 | CC1(C)Oc2ccc3ccc(=O)oc3c2/C(=C/NCCO)C1=O | -8.4%
9 | COC(=O)c1ccccc1NC(=O)Cn1nc(C(F)(F)F)c2c1CCC2 | -3.25%
10 | COCCNc1nc(-n2nc(C)cc2C)nc2sc3c(c12)CCCC3 | 22.7%
11 | COC(=O)c1ccc(CSc2ccccc2C)o1 | 1.46%
12 | Cc1cc(NC(=O)c2cc(-c3cccs3)on2)nn1Cc1ccc(Cl)cc1 | -7.29%
13 | CC(C)C[C@H](NC(=O)NCCc1ccc(Cl)cc1)C(=O)O | 0.25%
14 | Cc1cc(C(=O)OCC(=O)c2c(N)n(C)c(=O)n(C)c2=O)c(C)o1 | -2.61%
15 | CCOc1cc(C(=O)N2CCc3cc(OC)c(OC)cc3C2)ccc1OC(F)F | 90.1% (active)
16 | COC(=O)Nc1nc2ccc(Sc3ccccc3)cc2[nH]1 | 65.7% (active)
17 | CC(C)c1nc(N2CCOCC2)c(C#N)c2c1COC(C)(C)C2 | 10.4%
18 | Oc1ccc2nc(Cc3ccccc3)[nH]c2c1 | -16.1%
19 | COCCNC(=O)CN(C(=O)CCC(=O)Nc1cc(C)on1)c1ccc(C)cc1C | -0.23%
20 | Cc1ccc(N(CC(O)CN2CCCC2)S(=O)(=O)c2ccccc2)cc1 (stereo not drawn) | -0.23%
21 | CC(C)(C)c1cc(C(=O)NCc2cccnc2)ccn1 | -1.08%
22 | CC(=O)C1C(c2ccc(Cl)cc2)NC(=O)NC1(O)C(F)(F)F (stereo not drawn) | 6.15%
23 | Cc1cc(Nc2cccc(F)c2)n2ncnc2n1 | -1.52%
24 | CC[C@]1(O)C[C@@H]2CN(CCc3c([nH]c4ccccc34)[C@@](C(=O)OC)(c3cc4c(cc3OC)N(C)[C@H]3[C@@](O)(C(=O)OC)[C@H](OC(C)=O)[C@]5(CC)C=CCN6CC[C@]43[C@@H]65)C2)C1 | 73.5% (active)
25 | Cn1c(C(=O)NCCCN2CCN(c3cccc(Cl)c3)CC2)cc2c(=O)n(C)c3ccccc3c21 | 28.9% (active)
26 | COc1ccc(C)cc1S(=O)(=O)NC1CCCCC1 | -3.9%
27 | COC(=O)c1ccc(NCC(=O)c2ccccc2)cc1 | -2.89%
28 | CCOc1ccc(N2C(=O)CC(N(O)c3ccccc3)C2=O)cc1 (stereo not drawn) | -13.5%
